Tb PYK inh: qHTS of Trypanosoma Brucei Inhibitors. 410,000 tested, 0.12% active. Potency, µM (doses to about 76.8 µM), for the others: top-dose activity, negative = inhibition, most hits filed as inhibitors. AID 624173, 2012. TbPYK enzyme, Kinase-Glo Plus ATP luminescence, 45 min. pyruvate kinase (Trypanosoma brucei), Q57TT1; further: potency means the concentration at half of the fitted maximal effect; on the % scale 0 is the no-effect control and ±100 the full control effect; nearly all actives have a fitted effect of over 50% in size
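Screened from lowest to highest concentration, compounds were pinned into TbPYK/substrate mixtures, and ADP (130 uM final) was added. Plates sat at room temperature for 45 min prior to Kinase-Glo Plus detection by luminescence.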
Giardia FBPA inh: qHTS Assay for Inhibitors of Fructose-1,6-bisphosphate Aldolase from Giardia Lamblia; purified Giardia FBPA; Potency, µM (titrated, usually from 59.6 µM), for the others: at the top dose activity, negative = inhibition, usual class: inhibitors; 290,000 tested, 0.71% active; A8B2U2; further: potency means the concentration at half of the fitted maximal effect; on the % scale 0 is the no-effect control and ±100 the full control effect; nearly all actives have a fitted effect of over 55% in size
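40 nM FBPA preincubated 10 min at RT with compound (up to 57.5 uM final), then substrate plus GAPDH/TPI/NAD/arsenate coupling and diaphorase/resazurin added. Fluorescence read after 20 min at RT, 525/598 nm.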
Cycloheximide cs: Cycloheximide Counterscreen for Small Molecule Inhibitors of Shiga Toxin; cell reporter, cycloheximide protein synthesis inhibition counterscreen; AID 2314, 2010; max response, %; 300,000 tested, 12% active; in the data active means max response mostly above about 13%, no sharp cut-off; inactive means mostly below about 14%; further: read at 38.3 µM for the half of the compounds with a filed dose; 0% is about no effect
LmPK inhibitor: qHTS Assay for Inhibitors of Leishmania Mexicana Pyruvate Kinase (LmPK) | Q27686 | 290,000 tested, 0.37% active | Potency, µM (highest dose often 57.5 µM), without a hit: at the highest dose activity change, negative = inhibition, hits mostly inhibitors | purified LmPK, Kinase-Glo ATP luminescence, 1 h; further: potency means the concentration at half of the fitted maximal effect; on the % scale 0 is the no-effect control and ±100 the full control effect
Target sequence (Q27686 whole entry, looked up): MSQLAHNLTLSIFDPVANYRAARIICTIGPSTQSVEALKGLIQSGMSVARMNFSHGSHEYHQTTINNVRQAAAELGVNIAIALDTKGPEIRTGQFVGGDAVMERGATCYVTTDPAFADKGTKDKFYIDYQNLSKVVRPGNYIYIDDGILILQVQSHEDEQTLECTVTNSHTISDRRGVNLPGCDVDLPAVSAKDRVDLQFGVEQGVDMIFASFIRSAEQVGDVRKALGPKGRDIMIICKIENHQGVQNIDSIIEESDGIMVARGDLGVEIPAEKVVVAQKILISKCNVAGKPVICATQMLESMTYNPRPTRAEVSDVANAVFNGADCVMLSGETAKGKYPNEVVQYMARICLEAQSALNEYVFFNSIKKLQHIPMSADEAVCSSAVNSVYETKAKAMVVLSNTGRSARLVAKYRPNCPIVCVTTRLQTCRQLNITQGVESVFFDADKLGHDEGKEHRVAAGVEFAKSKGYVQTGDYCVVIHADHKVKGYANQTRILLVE
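In 50 mM imidazole pH 7.2 with 7 mM MgCl2, LmPK (0.1 nM) turned over PEP (0.5 mM) and ADP (0.1 mM) for 1 h at room temperature. Luciferase read-out of ATP.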
Shiga inhibitor: A qHTS for Small Molecule Inhibitors of Shiga Toxin; 290,000 tested, 9.2% active; inhibition, % at 38.7 µM; AID 2315, 2010; Vero cells, Shiga toxin protein synthesis inhibition reporter; in the data active means inhibition mostly above about 28%, no sharp cut-off; inactive means mostly below about 43%; further: 0% is about no effect
RE007 growth inh: qHTS Assay for Inhibitors of the HIV-1 protein Vpr. S. pombe RE007 Vpr strain, BacTiter-Glo ATP luminescence, 24 h. Potency, µM (doses to about 92.2 µM), for the others: at the top dose activity change, negative = less growth, most hits filed as inhibitors. 360,000 tested, 0.21% active; active means well fitted falling curve with a large enough effect; inconclusive means small, poorly fitted or top-dose-only effect; inactive means no such curve, though single readings can be large or run the other way; further: potency means the concentration at half of the fitted maximal effect; on the % scale 0 is the no-effect control and ±100 the full control effect; nearly all actives have a fitted effect of over 50% in size
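Fission yeast strain RE007, carrying one chromosomally integrated HIV-1 vpr copy, was seeded at OD 0.01 in PMG+AL medium with 23 nL pinned compound. After 24 h at 30 °C and 99% humidity, viability was read by BacTiter-Glo luminescence.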
An asterisk follows results filed as active; ? = inconclusive; . = no result shown; [ ] = dose if it differs, or a comment. Shown is part of a subset that was picked to be rich in hits. Unless noted, the call rests on the fitted dose curve; in most records, active means well fitted curve in the direction sought with a large enough effect; inconclusive means small, poorly fitted or top-dose-only effect, or another doubt; inactive means no such curve, though single readings can be large; an effect the other way counts as inactive or inconclusive.

SMILES	Tb PYK inh	Giardia FBPA inh	Cycloheximide cs	LmPK inhibitor	Shiga inhibitor	RE007 growth inh
COc1cccc(N2CC(O)=C(c3nc4ccccc4s3)C2=N)c1	4%	-6%	33*	-6%	54*	-10%
O=C(c1cc(-c2ccc(O)cc2)on1)N1CCN(c2ccccc2)CC1	7%	-2%	12	3%	33	7%
COC(=O)c1ccc(/C=C/C(=O)c2cccc(OC)c2)cc1	-13%	0%	70*	-20%	52*	-21%
Nc1c(-c2ccc(Cl)cc2)cnn1-c1cccc([N+](=O)[O-])c1	4%	-8%	19*	2%	87*	0%
CCOC(=O)[C@]12CCCC=C1N(Cc1ccc3c(c1)OCO3)C(=O)[C@H](CC(=O)N1CCCC1)C2	3%	.	.	.	.	4%
CC1CCN(C(=O)c2cc(-c3ccc(Cl)cc3)on2)CC1	-1%	.	.	.	.	.
CCCN(Cc1nnc(-c2ccccc2Cl)o1)C(=O)c1cc([N+](=O)[O-])cc([N+](=O)[O-])c1	6%	-13%	-2	6%[11.5 µM]	-10	9%
Cc1cc(C(=O)COc2ccc(F)cc2Br)c(C)n1C	-2%	-1%	30*	2%	63	-22%
CCCCOc1ncnc2c1[nH]c1ccc(C)cc12	-3%	4%	43*	3%	106*	4%
CCOC(=O)Cc1ccc(NC(=O)N2CC(CC)Oc3ccccc32)cc1 (stereo unspecified)	-5%	.	.	.	.	.
Cc1[nH]n(-c2ccccc2)c(=O)c1N=Nc1ccccc1	1%	-25%	23*	-1%	48	7%
O=C(NCCS(=O)(=O)N1CCCCC1)c1ccc2c(c1)OCO2	-3%	.	.	.	.	15%
Nn1c(SCC(=O)Nc2ccc3c(c2)OCCO3)nnc1-c1ccncc1	3%	-4%	-2	9%	-1	-18%
Cc1ccc(/C=C/C(=O)NCCc2c[nH]c3ccccc23)o1	-22%	-2%	2	-1%	1	7%
Cc1ccc(C(C)C)c(OCC(=O)Nc2ccc(N3CCOCC3)cc2N2CCOCC2)c1	-5%	.	.	.	.	-4%
COc1ccc(S(=O)(=O)N2CCN(C(=O)c3cc(C)nc4ccccc34)CC2)cc1OC	6%	.	.	.	.	2%
CCOC(=O)c1c(-c2ccccc2Cl)csc1NC(=O)c1cc(S(=O)(=O)N2CCOCC2)ccc1C	3%	-4%	-2	1%	-8	1%
Nc1nonc1-c1noc(-c2ccccc2Br)n1	-1%	-1%	30*	-10%	38*	?
Clc1ccc(C2=NN=C3COc4ccccc4N3C2)cc1	0%	0%	-2	4%	2	-17%
CCCc1cc(C(=O)Nc2cc(Br)ccc2O)no1	9%	1%	22*	1%	57*	-14%
CCCC(C)NC(=O)COC(=O)c1cccc(NS(C)(=O)=O)c1 (stereo unspecified)	2%	1%	9	2%	19	9%
O=C1N=C(c2ccccc2)S/C1=C\c1cccs1	7.9µM*	-18%	12	0%	17	-25%
Cc1ccc(-c2cc(C(=O)N/N=C/c3ccco3)[nH]n2)cc1	2%	-1%	19	0%	33	24%
Cc1ccccc1C(=O)N/N=C/c1ccsc1C	-12%	19%	81*	-10%	125*	-2%
Cc1cc(=O)oc2cc(OCCc3ccccc3)ccc12	2%	12%	42*	-1%	83*	-3%
SMILES	Tb PYK inh	Giardia FBPA inh	Cycloheximide cs	LmPK inhibitor	Shiga inhibitor	RE007 growth inh
Cc1ccc(-c2csc(N/N=C/c3ccco3)n2)cc1	-14%	-14%	35*	3%	73*	-4%
COc1ccc(N2CCN(C(=O)c3ccc4nc(N5CCCCC5)sc4c3)CC2)cc1	1%	-12%	53*	-2%	44*	0%
COc1cc(C2NC(=O)NC(C)=C2C(=O)OCC2CCCCC2)ccc1O (stereo unspecified)	-4%	6%	-2	-2%	14	-8%
CCOc1cccc(NC(=O)c2cccc(F)c2)c1	2%	0%	20*	-9%	102*	?
COc1ccc2nc(N=Nc3ccc(N(C)C)cc3)sc2c1	-23%	1%	31*	?	126*	-19%
O=C(c1cccc(C(F)(F)F)c1)C1CCCN(C(=O)CN2CCOC2=O)C1 (stereo unspecified)	-3%	.	11	-5%	17	-1%
COC(=O)CNC(=O)C(=O)OC	.	1%	-5	.	15	.
CCOc1ccc(-c2cnc3ccccc3n2)cc1	-12%	3%	40*	?	96*	-9%
Cc1ccc2oc(=O)c3c4cc(O)c(O)cc4oc3c2c1	.	-8%	.	.	.	.
Cc1cncc(NCc2cccc(Cl)c2)n1	-7%	.	.	.	.	-9%[18.4 µM]
Cc1ccc(N=C/C(C(=O)C(F)(F)F)=C(\O)c2ccco2)cc1Cl	1%	-2%	60*	0%	106*	-29%
Cc1ccc(C)c(S(=O)(=O)/N=C2\C=C(NS(=O)(=O)c3ccccc3)C(=O)c3ccccc32)c1	-1%	.	-4	-4%	-7	-8%
C/C(=N/NC(=O)COc1ccc(C(C)(C)C)cc1)c1ccc(N2CCOCC2)cc1	0%	.	.	.	.	-3%
Nc1nn(-c2ccccc2)c2ccc([N+](=O)[O-])cc12	-12%	-9%	26*	7%	34	?
CC(OC(=O)CCCN=C1NS(=O)(=O)c2ccccc21)C(=O)Nc1ccccc1[N+](=O)[O-] (stereo unspecified)	1%	.	.	.	.	13%
COc1ccc(CN2CCNC(=O)C2CC(=O)N(C)Cc2nonc2C)c(F)c1 (stereo unspecified)	-5%	.	-4	-9%	-34	-21%
COc1ccc(C(=O)N2CCN(c3nc4c(OC)cccc4s3)CC2)cc1OC	-2%	.	.	.	.	.
Cc1ccccc1NC(=O)CCCCCN1C(=O)[C@@H]2Cc3ccccc3CN2C1=O	5%	.	12	-12%	-16	-1%
O=C(Nc1nc2ccc(S(=O)(=O)N3CCOCC3)cc2s1)c1cccs1	-8%	10%	18*	6%	39*	45%
O=C(Nc1ccc(C(=O)N2CCCCC2)cc1)C1=CSCCO1	-24%	.	28*	?	84*	-18%
CN(CCN1CCOCC1)C(=O)c1cc(COc2ccc(F)c(F)c2)on1	-2%	.	34*	-3%	88	-3%

Source: PubChem (National Center for Advancing Translational Sciences (NCATS))
